Assay results from PubChem BioAssay AID449764 (Southern Research Specialized Biocontainment Screening …, 2010).
Hit rate of the full screen: of about 2,300 compounds, about 1,700 (74%) were called active. So high a share suggests a set chosen from earlier hits. Some of the results follow. Entries with a potency or affinity are not part of this list. A number with no mark means an inactive call. No rule for the calls is given here.

Assay: Confirmatory growth inhibition assay, Mycobacterium tuberculosis H37Rv, absence of glycerol (AID 449764);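 also: growth read after 7 days of incubation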
Details: no glycerol; series mostly up to 100 µM; inhibition: at the top concentration

First: COc1ccc(-c2ccc(=O)n(Cc3c(F)cccc3Cl)n2)cc1
Second: COc1ccc(-c2cc3n(n2)CCc2nc4ccccc4n2-3)cc1
The “inhibition” value of the first is lower: -1.26% for the first, 26.8% for the second.

Going from `COc1ccc(NC(NC(=O)c2ccc(OC)cc2)C(Cl)(Cl)Cl)cc1` (centres undefined) to `CCOc1ccc(OCc2ccc(C(=O)N/N=C(\C)c3ccccn3)cc2)cc1`, the “inhibition” value rises from -1.34% to 1.73%.

First: Cc1nc2ccc(NC(=O)N(C(C)C)C(C)C)cc2s1
Second: CC(C)c1ccc2nc(N)sc2c1
The “inhibition” value of the first is lower: -2.49% for the first, 0.13% for the second.

First: CCOc1[nH]n(-c2ccccc2)c(=O)c1C=Nc1ccc(OC)cc1
Second: COc1ccc(/C(O)=C/Sc2nnc(Cc3ccccc3)o2)cc1
The “inhibition” value of the first is lower: 2.32% for the first, 4.86% for the second.

First: O=C(Sc1nnc(-c2ccccc2)o1)N1c2ccccc2Sc2ccccc21
Second: O=C(OCc1ccccc1)c1cccc(-c2nnn(Cc3ccccc3)n2)c1
The “inhibition” value of the first is higher: 14.5% for the first, -2.98% for the second.

Going from `O=C(CCN1C(=O)C2CCCCC2C1=O)Nc1nc(-c2ccc(F)c(F)c2)cs1` (centres undefined) to `CCCC1CCC(C(=O)Nn2c(C)nc3ccccc3c2=O)CC1` (centres undefined), the “inhibition” value falls from 4.25% to -9.95%.

Compared with `COc1ccc(OCc2nnc3n2N=C(c2ccccc2)C(CC(=O)O)S3)cc1` (centres undefined), `Cc1nc(SCC(=O)Nc2ccc(OCc3ccccc3)cc2)n[nH]1` is higher in “inhibition” value: -2.9% for the first, 0.31% for the second.

Going from `COc1ccc(NC(=O)c2ccc(Cl)c(S(=O)(=O)N3CCc4ccccc4C3)c2)cn1` to `CCN(CC)S(=O)(=O)c1cc(C(=O)Oc2cccc(-c3cnc4ccccc4n3)c2)ccc1Br`, the “inhibition” value falls from -1.34% to -9.99%.

Compared with `CCOc1ccc(N(C(=O)/C=C/C(=O)Nc2cc(C)on2)C(C(=O)NC2CCCC2)c2ccccc2C)cc1` (centres undefined), `CCOc1ccc(NC(=S)Nc2cc(-c3ccccc3)[nH]n2)cc1` is higher in “inhibition” value: 21.2% for the first, 26.8% for the second.

Compared with `CC(C)Cn1[nH]c2c3c(ccc2c1=O)C(=O)c1ccccc1C3=O`, `CN1C(=O)c2cccc3c(Br)ccc(c23)C1=O` is higher in “inhibition” value: 6.42% for the first, 12.8% for the second.

Going from `Cc1ccc(C(=O)Nc2cccc(C(F)(F)F)c2)cc1Nc1ncnc2nc[nH]c12` to `Cc1ccc(-c2cn3cccnc3n2)cc1NC(=O)c1ccc(Br)o1`, the “inhibition” value falls from 15% to 2.75%.

Going from `Cc1ccc(Cl)cc1N1CCN(Cc2nc3ccsc3c(=O)[nH]2)CC1` to `COc1ccc(N2CCN(c3ccnc4cc(Cl)ccc34)CC2)cc1`, the “inhibition” value falls from 7.19% to -0.33%.

Going from `COc1ccc(-c2cc3ccccc3oc2=O)cc1NC(=O)c1ccc([N+](=O)[O-])o1` to `O=C(c1ccccc1)c1nn(-c2ccc(Cl)cc2)cc1C(=O)c1cc2ccccc2oc1=O`, the “inhibition” value rises from 1.39% to 9.58%.

Going from `Fc1ccc(N/N=C2/CC(c3ccccc3)Oc3ccccc32)c(F)c1` (centres undefined) to `CC1(C)SC(=S)N(NC(=O)Nc2cccc3ccccc23)C1N(O)C(=O)Nc1ccccc1` (centres undefined), the “inhibition” value rises from 5.36% to 6.93%.

Compared with `Oc1ccc2cc(Br)ccc2c1CN1CCCC1`, `COc1ccc(N2CCN(Cc3cc4c(cc3O)CCC4)CC2)cc1` is higher in “inhibition” value: -3.14% for the first, 4% for the second.

First: COc1ccc(-c2nc3ccccn3c2CN2CCN(c3ccccc3F)CC2)cc1
Second: COc1ccc(-c2cc(C(=O)N(C)CC(=O)Nc3cccc(F)c3)c3ccccc3n2)cc1
The “inhibition” value of the first is higher: 0.17% for the first, -7.46% for the second.

Going from `CCOC(=O)C(=NC1CCS(=O)(=O)C1)NNc1ccc(Br)cc1` (centres undefined) to `CCCCCCC(=O)N/N=C/c1ccc(Br)cc1`, the “inhibition” value rises from -10.1% to 6.63%.

Going from `CCOc1ccc(NC(C)c2cc(Cl)ccc2O)cc1` (centres undefined) to `CCOc1cc(C2NN=C(c3ccc(C)cc3)S2)ccc1O` (centres undefined), the “inhibition” value rises from 2.69% to 9.69%.

Compared with `Brc1cccc2sc(N3CCN(c4ccccc4)CC3)nc12`, `Oc1cccc(-c2nc3ccccc3s2)c1` is lower in “inhibition” value: 7.12% for the first, 5.57% for the second.

Going from `NC(=O)/C(=N\OC(=O)c1ccco1)c1nc(-c2ccc(Br)cc2)cs1` to `C=CCc1cccc2cc(C(=O)OCC(=O)c3ccccc3)c(=O)oc12`, the “inhibition” value rises from -1.01% to 3.21%.

First: Cc1cccc(C)c1OCC(O)CN1CCC(CN2C(=O)c3cccc4cccc(c34)C2=O)CC1 (centres undefined)
Second: CCCCOC(=O)c1c(C)oc2ccc(NS(=O)(=O)c3ccc4c5c(cccc35)C(=O)N4)cc12
The “inhibition” value of the first is lower: -1.32% for the first, 23.8% for the second.

Going from `O=[N+]([O-])c1nn(-c2ccc(Cl)cc2)n(O)c1=NCc1cccnc1` to `O=c1c2ccc(Cl)cc2nc(-c2ccc([N+](=O)[O-])cc2)n1O`, the “inhibition” value rises from -6.84% to 21.4%.

Going from `CCCCCCSc1nsc(NC(=O)CC(C)C)n1` to `CCCCc1ccc(NC(=O)CSC2=NN3CCCC(=O)N=C3S2)cc1`, the “inhibition” value rises from 3.62% to 16%.

Compared with `COC(=O)Cc1ccc(NC(=S)Nc2ccccn2)cc1`, `COC(=O)Cc1ccc(NC(=O)c2ccc(Br)o2)cc1` is lower in “inhibition” value: 2.82% for the first, 0.53% for the second.

First: O=C(/C=C/c1ccc(Cl)cc1)N1CCN(c2ccc(Cl)cc2[N+](=O)[O-])CC1
Second: O=C(c1cccc([N+](=O)[O-])c1)N1CCN(c2ccc(N3CCOCC3)nn2)CC1
The “inhibition” value of the first is lower: -4.08% for the first, -4% for the second.

First: COC(=O)c1cc(NC(=O)c2c(F)c(F)c(F)c(F)c2F)cc(C(=O)OC)c1
Second: COC(=O)c1ccc(N/C(C)=C/C(=O)c2ccc(C)o2)cc1
The “inhibition” value of the first is higher: 4.27% for the first, -5.59% for the second.

Going from `NC(=O)N1CCC2(CC1)NC(=O)N(c1ccccc1)N2` to `CN1CCN2c3ccccc3Cc3ccccc3C2C1` (centres undefined), the “inhibition” value rises from -5.19% to 28.2%.

First: O=C(/C=C/c1ccc(OCCCF)cc1)Nc1ccnc(-c2ccncc2)n1
Second: COC(OC)c1ccnc(-c2ccc(OC(=O)c3cccs3)cc2)n1
The “inhibition” value of the first is higher: -1.8% for the first, -10.9% for the second.

Going from `Cc1oc(C)c2c(=O)ccc3c(c12)OC(N)=C(C#N)C3c1ccccc1Cl` (centres undefined) to `Cc1cc(Nc2ccccc2)c2c([N+](=O)[O-])ccc(C)c2n1`, the “inhibition” value rises from -20.1% to -0.97%.

Going from `Cc1nn(C(C)(C)C)c(NC(=O)c2ccc(Cl)cc2Cl)c1Br` to `O=Cc1ccc(-c2ccc(Cl)cc2Cl)[nH]1`, the “inhibition” value rises from 0.12% to 1.82%.

Going from `Cc1ccc(F)cc1CNC(=O)c1cc(COc2ccc3ncccc3c2)on1` to `Cc1cc(-n2c(C)cc(C(=O)COc3ccc4ccc(=O)oc4c3)c2C)no1`, the “inhibition” value falls from 2.7% to -3.2%.

Going from `COc1ccc(N/C=C(\C2OC(=O)c3ccccc32)[N+](=O)[O-])cc1` (centres undefined) to `CO/N=C\CC(=O)Nc1ccc(Oc2ccccc2)cc1`, the “inhibition” value rises from -3.38% to -1.66%.

Going from `CC(C)c1nc2scc(-c3ccc(Cl)cc3)c2c(=O)n1N` to `CNC(=O)c1csc(-c2ccc(Cl)cc2)n1`, the “inhibition” value falls from -7.39% to -10.9%.

Going from `NN/C(=C\[N+](=O)[O-])Nc1ccc(Cl)cc1` to `C/C(=C\C(=O)c1ccccc1)Nc1ccc(Cl)c(Br)c1`, the “inhibition” value falls from 24.2% to -1.81%.

Going from `C/C(CC(=O)Nc1ccc2c(c1)OCCO2)=N\NC(=O)c1ccccc1F` to `Cc1ccc2c(c1)Oc1ccc(NC(=O)CCl)cc1C(=O)N2`, the “inhibition” value rises from -0.62% to 3.7%.

Compared with `CCCc1cc(=O)[nH]c(SCC(=O)N2CCCC2=O)n1`, `C=CCn1c(N)cc(=O)nc1SC(CC)C(=O)Nc1ccc(C(C)=O)cc1` (centres undefined) is lower in “inhibition” value: 6.69% for the first, 3.97% for the second.

Going from `O=C(Nc1ccc(-n2cccc2)cc1)C1CC1` to `CCc1ccc(NC(=O)c2ccc(C3SCC(=O)N3CCc3ccccc3)cc2)cc1` (centres undefined), the “inhibition” value falls from 24.6% to 18.5%.

Compared with `C[C@H](O)[C@H](O)[C@H]1CNc2nc(N)[nH]c(=O)c2N1`, `CCCCn1c(N)c(N(CC(C)C)C(=O)c2oc3c(Cl)cccc3c2C)c(=O)[nH]c1=O` is higher in “inhibition” value: -11.6% for the first, 2.95% for the second.

First: CCCCc1ccc(NC(=S)N2CCN(c3ncccn3)CC2)cc1
Second: CCCCCCc1ccc(N2C[C@H](C)[C@@H](CC(=O)NCc3ccccc3)C2=O)cc1
The “inhibition” value of the first is lower: 4.9% for the first, 4.93% for the second.

Compared with `C=C(C)C1CCC(C)=C1COC(=O)Nc1ccccc1` (centres undefined), `O=C1CCC(=O)N1CNc1ccc(Oc2ccccc2)cc1` is higher in “inhibition” value: -12.8% for the first, 8.78% for the second.

Compared with `CCn1c2ccccc2c2cc(NC(=O)CN(C)CC(=O)Nc3ccc(N4CCOCC4)cc3)ccc21`, `CC(=O)c1ccc(NC(=O)COC(=O)c2c3c(nc4ccccc24)/C(=C\c2cccs2)CCC3)cc1` is higher in “inhibition” value: -3.49% for the first, 4.09% for the second.

Compared with `COc1cc(/C=C2\C(=O)NN(c3ccc(C)cc3)C2=O)cc([N+](=O)[O-])c1O`, `CC(C)N1C(=O)NC(=O)C2(Cc3cc([N+](=O)[O-])ccc3N(C)C2c2ccccc2)C1=O` (centres undefined) is lower in “inhibition” value: 6.39% for the first, -12% for the second.

First: O=C(CSc1n[nH]c(-c2ccccc2)n1)Nc1ccc(Br)cn1
Second: Clc1nc2c(-c3ccccc3)nnn2c2ccccc12
The “inhibition” value of the first is lower: -23.1% for the first, 1.59% for the second.

First: O=c1c2c3c(sc2nc(N2CCNCC2)n1-c1cccc(Cl)c1)CCCCC3
Second: CC(C)(C)c1nc2sc3c(c2c(=O)o1)CCCC3
The “inhibition” value of the first is higher: 13.2% for the first, 9.95% for the second.

First: C/C(=N\NC(=O)CC(C)C)c1c(C(F)(F)F)[nH]n(-c2nc3ccccc3s2)c1=O
Second: Oc1ccccc1C=NC1=NN(c2cccc(C(F)(F)F)c2)CC1
The “inhibition” value of the first is higher: 10.1% for the first, 9.07% for the second.

First: Cc1ccc(NC(=O)CNCc2cccs2)cc1Br
Second: CC(=O)Oc1ccc2occ(C(=O)c3cccs3)c2c1
The “inhibition” value of the first is higher: 7.81% for the first, -6.49% for the second.

First: S=c1[nH]c2ccc3ccccc3c2[nH]1
Second: Nc1nc2ccccc2n1/N=C/c1ccc(Br)cc1
The “inhibition” value of the first is higher: 2.34% for the first, -0.83% for the second.

First: O=C(Nc1ccc(-c2noc(CCc3ccccc3)n2)cc1)c1cccnc1
Second: CC(/C=C/C=C/c1ccccc1)=N\NC(=O)c1cccnc1
The “inhibition” value of the first is higher: 15.6% for the first, -10.2% for the second.

Compared with `O=C(C1CC(=O)N(c2ccc3c(c2)OCCO3)C1)N1CCN(c2cccc(C(F)(F)F)c2)CC1` (centres undefined), `COc1cc(NC(=O)c2ccc(C(C)(C)C)cc2)c(OC)cc1NC(=O)CN1CCCCC1` is higher in “inhibition” value: -5.7% for the first, 0.98% for the second.

Going from `COc1cc(/C=N/N2CCOCC2)ccc1OCc1ccc(Cl)cc1` to `O=Cc1ccc2noc(-c3ccc(Cl)cc3)c2c1`, the “inhibition” value rises from 7.51% to 20.9%.

Going from `CC(C)OC(=O)c1ccc(N)cc1` to `CC(OC(=O)CCN=C1NS(=O)(=O)c2ccccc21)C(=O)Nc1ccc(F)c(F)c1F` (centres undefined), the “inhibition” value falls from 0.17% to -29.2%.

First: CCOC(=O)c1cc(CC)sc1NC(=O)c1cc(OCC)c(OCC)c(OCC)c1
Second: CCNc1nc(NCC)n2c(SC(C(=O)Nc3cc(C)ccc3C)c3ccccc3)nnc2n1 (centres undefined)
The “inhibition” value of the first is higher: 0.67% for the first, -4.86% for the second.

Going from `COc1ccccc1/C=C/C1=NC(=C\C=C/c2ccccc2)/C(=O)O1` to `CN(C)c1nc(NCc2ccccc2)nc(N/N=C/c2ccc3c(c2)OCO3)n1`, the “inhibition” value rises from 1.32% to 22.3%.

Going from `Cc1ccc(-c2nnc(C)c(N3CCCC3)n2)cc1` to `Cc1nn(-c2ccccn2)c2c1-c1nc(N3CCOCC3)ncc1CC2`, the “inhibition” value falls from 21.2% to 5.91%.

In the case of `Cc1sc2nc(CN(C(=O)NC3CCCCC3)C3CCCC3)[nH]c(=O)c2c1C`, the “inhibition” value is reported as 13.8%.
